The campaign covered roughly 48,000 compounds. About 13,000 (27%) showed an effect of 50% or more. The list shows a part of the results.
test system: Wolbachia pipientis; test: Anti-Wolbachia Cell-Based Screen; assay type: functional; set-up: scale not given: in the data most compounds retested in dose-response had high values; details: 5 µM

| SMILES | Percent Effect |
| --- | --- |
| O=C1NCCCCC1Sc1nnc(N2CCCC2)n1C1CC1 (stereo not given) | 5.697% |
| COc1cccc(-c2noc(-c3ccc(N4CC(N)C4)nc3)n2)c1OC | 0.2823% |
| C=C(C)COc1cccc(CNCCc2c[nH]cn2)c1 | -1.571% |
| CC1(C)CNC(=O)c2nc(C3CCN(C(=O)C4CC4)CC3)[nH]c2C1 | -1.461% |
| c1cn(CCNc2nc(NC3CC3)nc3c2CCNCC3)nn1 | -2.29% |
| Cc1ccc(N2CCCC(NCc3sccc3C)C2)nn1 (stereo not given) | 101% |
| N#CCCN(Cc1ccco1)C(=O)COC1CCCCC1 | 5.394% |
| CCS(=O)(=O)N1CCCn2c(nc(CN3CCCC3)cc2=O)C1 | 124.6% |
| O=C(C1CCC2(CCN(c3nncs3)CC2)CO1)N1CCCC1.O=C(O)C(F)(F)F (stereo not given) | -6.023% |
| Cc1noc(-c2ccnc(N3CCC(CN4CCOCC4)CC3)c2)n1 | 3.253% |
| N#Cc1ccc(N2CCC3(CCCN(c4ccccn4)C3)C2)nc1.O=C(O)C(F)(F)F (stereo not given) | -3.068% |
| CCN(CC)C(CNCc1ccc(OC)c(F)c1)c1ccco1 (stereo not given) | 3.453% |
| CN(Cc1csc(-c2cccs2)n1)Cc1ncccc1C(=O)O | 6.204% |
| Cc1ccccc1-c1noc(CN2CC(n3cccn3)C2)n1 | 17.98% |
| CN(C)CCN(Cc1ccccn1)C(=O)Nc1cccc(F)c1 | 19.37% |
| O=C(O)C(F)(F)F.O=C([C@@H]1CC[C@@H]2[C@@H](CCN2Cc2ccoc2)O1)N1CCCC1 | 8.52% |
| O=C(Cc1ccccc1F)NCCN1CCOCC1 | 3.995% |
| Cn1c(Cn2ncc(N3CCCCC3)cc2=O)nc2ccccc21 | 93.17% |
| O=C(CNC(=O)c1cnc2ccccc2c1O)NCCCn1ccnc1 | 9.933% |
| COc1ccc(-n2c(CO)nc3ccccc32)cc1CO | -2.808% |
| CCn1cc(NC(=O)NCC(O)CN2CCc3ccccc3C2)cn1 (stereo not given) | 9.53% |
| OC1(CNCc2ccc(F)c(C(F)(F)F)c2)CCSCC1 | 2.477% |
| Cc1ccnn1-c1ccc(C(=O)N2CCCC(n3ccnc3)C2)cc1 (stereo not given) | 116.9% |
| N#Cc1ccnc(N2CCC(NCCN3CCOCC3)CC2)c1 | -1.692% |
| O=C(CO)N1CCC(c2ccnc(Nc3cc(C(F)(F)F)ccn3)n2)C1 (stereo not given) | 149.1% |

| SMILES | Percent Effect |
| --- | --- |
| COCc1cc(C[C@@H]2CC[C@H](O)[C@@H](CN(C)C)O2)no1 | 7.016% |
| CC(NCc1ccccc1Br)c1ccc2[nH]c(=O)[nH]c2c1 (stereo not given) | -2.776% |
| Cc1ccc(N2CC[C@H]3[C@@H]2CCC(=O)N3CCN2CCOCC2)nn1.O=C(O)C(F)(F)F | -26.64% |
| COc1ccc(C2C3=C(CCCC3=O)Nc3nc(SC)nc(N)c32)cc1 (stereo not given) | 12.57% |
| Cn1c(Cn2ncc(N3CCCC3)cc2=O)nc2ccccc21 | 114.5% |
| CN(CCCc1cc(-c2cccc(F)c2)n[nH]1)C(=O)Cn1cncn1 | -5.082% |
| O=C(O)c1cccnc1CN(Cc1ccsc1)C1CC1 | -4.109% |
| Cc1ccnc(C2CCN(C(=O)c3cnn(C)c3)C2)n1 (stereo not given) | 83.36% |
| CCc1nccn1CC(=O)N1CCN(C2CCc3ccccc3C2)CC1 (stereo not given) | -21% |
| O=C(CN1CCNCC1)NCc1ccc2sccc2c1 | -21.43% |
| Cc1c(C(=O)N(C)C)cccc1N(C)S(C)(=O)=O | 107% |
| CC(C)c1ccsc1C(=O)N1CCCN(Cc2cscn2)CC1 | 10.39% |
| O=C(c1ccn(-c2ccc(F)cc2)n1)N1CCCC(n2ccnc2)C1 (stereo not given) | 97.03% |
| CN1CCCC(Cc2cncc(C(=O)NCC3CC3)c2)C1 (stereo not given) | -7.268% |
| O=C(Nc1cc(-c2ccncc2)no1)C1CC1 | -3.278% |
| Fc1cccc(-c2nnn3c2COC(CNCc2nccs2)C3)c1.O=C(O)C(F)(F)F (stereo not given) | -16.9% |
| CN1CCC(c2cnc(NCc3nccn3C)cn2)CC1 | 131.5% |
| COCCOc1ccc(CNc2nc3ccccc3o2)cn1 | 106.2% |
| O=C(Nc1ccccc1)C1CCCN(c2cc(-n3cncn3)ncn2)C1 (stereo not given) | -3.274% |
| COc1ncc(C2(O)CCN(Cc3cc(F)cc(F)c3)CC2)c(OC)n1 | 125.6% |
| Cc1cnn(C2CCCN(C(=O)CCc3c(C)noc3C)C2)c1 (stereo not given) | 114.5% |
| CC(C)c1noc(CN2CCN(C(=O)c3cccnc3O)CC2)n1 | 109.3% |
| N#Cc1ccc(CNC(=O)NC2CCCN(c3ncccn3)C2)cc1 (stereo not given) | 10.08% |
| Cc1nn(C)c(C)c1CN(C)C1CCN(c2ncnc3[nH]cnc23)CC1 | 0.8279% |
| Cc1n[nH]c(NC(=O)c2ccc(COCC(F)(F)F)cc2)c1C | 90.05% |

| SMILES | Percent Effect |
| --- | --- |
| CC(C)NC(=O)N1CCC(c2nnc3n2CCNC3)CC1 | 121.8% |
| CN(C)S(=O)(=O)c1ccc(-c2nc(C#N)c(NC(C)(C)C)o2)o1.Cl | 93% |
| COc1ccc(C(=O)N2CCC(Oc3ccccc3C)(C(=O)O)CC2)o1 | -4.68% |
| CCOCCNC(=O)c1cccnc1N1CCCC1c1ccccn1 (stereo not given) | 122.4% |
| COc1nc(N2CCN(C(C)=O)CC2)ncc1Br | -6.459% |
| O=C(c1cccnc1)N1CCc2c(nc(N3CCCC3)[nH]c2=O)C1 | 113.8% |
| c1cnnc(N2CCCC(NCc3nc(-c4ccsc4)no3)C2)c1 (stereo not given) | -5.717% |
| CC(C)N1CC2(CCC1=O)CCN(C(=O)c1cc(F)ccc1Cl)CC2 | -13.76% |
| O=C([C@@H]1CCCO1)N1CCC(Cn2cc(-c3ccsc3)nn2)CC1 | -13.58% |
| COc1cccc2c1OCC(C(=O)N1CCN(C3CCSCC3)CC1)C2 (stereo not given) | -19.41% |
| CN1CCN(Cc2noc(CCc3nc(-c4ccccc4)no3)n2)CC1 | 3.84% |
| CCOc1ncccc1NC(=O)N1CCCCCC1 | 3.505% |
| N#CCCN(C(=O)CN1CCCC1c1ccsc1)c1ccccc1F (stereo not given) | -4.506% |
| O=C(c1ccsc1)N1C[C@H](N2CCOCC2)[C@@H]2OCCC[C@@H]21 | 0.7214% |
| COc1cccc2c1ccn2CCNC(=O)C(C)C | 18.92% |
| O=C1CCCN1CC1CCCCN1C(=O)Nc1cccnc1 (stereo not given) | 2.863% |
| CCn1cnnc1C1CCN(C(=O)c2cccc(-n3cccc3)c2)CC1 | 173.7% |
| Cc1cccc(-c2c[nH]c(C3CCCN3)n2)c1.Cl.Cl (stereo not given) | -28.51% |
| Cc1ncsc1CN1Cc2cnn(C)c2C(COCC2CC2)C1.O=C(O)C(F)(F)F.O=C(O)C(F)(F)F (stereo not given) | -6.117% |
| CCC(=O)N1CCC2(CCN(Cc3cccc(F)c3)CC2)CC1.O=C(O)C(F)(F)F | -2.197% |
| CN(Cc1nc2ccccc2o1)CC1CCCN1c1cccnn1 (stereo not given) | 4.649% |
| COc1ccccc1CC1CCCN(CC(N)=O)C1 (stereo not given) | -5.386% |
| CC[C@@H](CO)Nc1nccc(-c2cnc3sc(C)cn3c2=O)n1 | 82.9% |
| CC(C)N(C)Cc1nnc2n1CCCN(C(=O)c1ccco1)C2 | 10.89% |
| O=C(O)c1cc(S(=O)(=O)Nc2cnn(C3CCOCC3)c2)ccc1F | 126.6% |

| SMILES | Percent Effect |
| --- | --- |
| O=C(CS(=O)(=O)Cc1ccccc1)NC1CCCCNC1=O (stereo not given) | 109% |
| OC(CN(Cc1ccccc1)Cc1ccon1)c1cccs1 (stereo not given) | -5.25% |
| CN(Cc1ccccc1CN1CCCC1)C(=O)c1c(O)cccc1O | -3.98% |
| Cc1cc(=O)n2ncnc2n1CC(O)COCc1ccccc1Cl (stereo not given) | -44.43% |
| Cc1ccc(-c2nc(CN3CCOCS3(=O)=O)c(C)o2)cc1 | -5.038% |
| COc1ccc(-c2noc(C3CCS(=O)(=O)C3)n2)cc1OC (stereo not given) | -2.853% |
| O=C(CN1C(=O)CCC1=O)NCc1nn(C2CCCC2)c2c1CCCC2 | -9.274% |
| CCc1nc(C)c(C(=O)N(C)Cc2cnc3ccccn23)o1 | -30.87% |
| CC(=O)N1CCOC[C@H](Oc2ccc(C(F)(F)F)cc2)C1 | -13.29% |
| CCOC(=O)C1CCN(C(=O)c2cnn(-c3ccccc3F)c2N)CC1 | 125.9% |
| CCOC(=O)c1cc2c(=O)[nH]c(=O)n(CCc3ccccc3)c2nc1C | -3.034% |
| O=C(O)C(F)(F)F.O=C1CC[C@H]2[C@H](CCN2c2ncc(F)cn2)N1c1ccccc1 | 111.8% |
| Cn1c(=O)[nH]c(=O)c2cc(C(=O)N3CCCC3C3CCCC3)cnc21 (stereo not given) | 9.231% |
| O=c1n(CCSCc2ccccc2Br)nc2ccccn12 | -15.86% |
| O=C(NCCNc1ncccn1)C1CCN(C(=O)c2ccoc2)CC1 | 101.2% |
| O=C(NCCc1ccccc1Cl)NCC1(O)CCSC1 (stereo not given) | 5.482% |
| O=C(NCCNC(=O)C1CCN(c2ncccn2)CC1)c1ccoc1 | -1.676% |
| CC(C)N1CCC(N2CCCC(C(=O)NCC3(O)CCCCC3)C2)CC1 (stereo not given) | 0.6612% |
| O=C(Cc1cccs1)N1CCC2(CCCN(CC3CCOCC3)C2)C1 (stereo not given) | -3.748% |
| CCn1nc2c(cc1=O)CN(Cc1cc(C)on1)CC2 | 0.747% |
| COCCN1CCCn2c(nc(CNS(C)(=O)=O)cc2=O)C1.O=C(O)C(F)(F)F | 96.89% |
| OC1(CNCc2ccc(F)c(C(F)(F)F)c2)CCOC1 (stereo not given) | -11.97% |
| CCN1CCC2(CN(C(C)=O)CC23CCN(CC2CC2)CC3)C1=O.O=C(O)C(F)(F)F (stereo not given) | -51.48% |
| Cc1ccc2c(c1)C(NCc1nnc3n1CCCCC3)CCCO2 (stereo not given) | -29.11% |
| Cc1occc1C(=O)N1Cc2nccn2CC(CN(C)C)C1.O=C(O)C(F)(F)F (stereo not given) | 7.658% |

Reference: ChEMBL document CHEMBL3988442, “University of Dundee, Small-Polar-MMV Screening Library” (2021)
